# Test results published in PMC4336329 (PLoS ONE, 2015).
# Screen size: about 310,000 compounds; about 14,000 (4.5%) showed an effect of 50% or more. Effects have a minus sign here. The entries come from a sample that favours strong results as a whole.
# Biological target: human ether-à-go-go-related gene (hERG) potassium channel (human, UniProt Q12809)
# Assay: primary screen, population patch clamp on CHO cells stably expressing hERG; higher = less effect of the substance
# 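Further: peak tail current of the secondary pulse compared with the same well before compound.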
# Sequence of human ether-à-go-go-related gene (hERG) potassium channel (Q12809 whole entry, looked up): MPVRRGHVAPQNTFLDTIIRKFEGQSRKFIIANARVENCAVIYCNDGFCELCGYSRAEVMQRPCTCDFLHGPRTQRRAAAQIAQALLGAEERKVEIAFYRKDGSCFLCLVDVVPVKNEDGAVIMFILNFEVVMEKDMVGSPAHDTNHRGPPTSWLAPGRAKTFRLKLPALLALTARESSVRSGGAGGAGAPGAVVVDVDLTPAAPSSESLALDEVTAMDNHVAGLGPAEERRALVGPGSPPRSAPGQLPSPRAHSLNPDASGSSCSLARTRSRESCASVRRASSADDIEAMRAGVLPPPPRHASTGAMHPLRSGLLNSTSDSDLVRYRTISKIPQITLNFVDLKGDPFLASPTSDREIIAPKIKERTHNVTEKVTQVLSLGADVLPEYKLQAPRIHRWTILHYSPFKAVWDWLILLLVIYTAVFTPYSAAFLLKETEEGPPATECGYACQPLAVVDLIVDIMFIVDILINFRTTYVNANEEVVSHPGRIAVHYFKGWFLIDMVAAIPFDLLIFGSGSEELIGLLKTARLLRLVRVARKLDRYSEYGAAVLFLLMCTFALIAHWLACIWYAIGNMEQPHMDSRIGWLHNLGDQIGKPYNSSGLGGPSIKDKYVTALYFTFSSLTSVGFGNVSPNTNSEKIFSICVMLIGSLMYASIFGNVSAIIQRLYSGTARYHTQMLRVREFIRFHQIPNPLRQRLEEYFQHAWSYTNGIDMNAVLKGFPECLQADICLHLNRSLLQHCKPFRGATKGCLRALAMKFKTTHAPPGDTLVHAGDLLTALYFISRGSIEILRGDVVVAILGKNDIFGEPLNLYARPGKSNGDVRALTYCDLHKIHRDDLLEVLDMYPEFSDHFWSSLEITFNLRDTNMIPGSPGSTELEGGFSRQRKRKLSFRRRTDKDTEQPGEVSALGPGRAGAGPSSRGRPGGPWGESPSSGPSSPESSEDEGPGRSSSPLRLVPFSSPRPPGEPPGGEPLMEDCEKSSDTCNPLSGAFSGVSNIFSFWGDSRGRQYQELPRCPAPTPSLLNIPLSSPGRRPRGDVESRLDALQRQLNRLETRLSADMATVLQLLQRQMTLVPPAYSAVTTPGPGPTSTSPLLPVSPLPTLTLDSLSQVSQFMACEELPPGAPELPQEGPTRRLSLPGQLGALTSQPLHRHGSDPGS
row,SMILES,"hERG current change (%, negative = inhibition) at 10uM"
1,CCn1c(C)[n+](CCOCC[n+]2c(C)n(CC)c3cc(Cl)c(Cl)cc32)c2cc(Cl)c(Cl)cc21.[I-],6.82%
2,Oc1ccc(N=Nc2n[nH]c(-c3ccccc3)n2)cc1,9.94%
3,COc1ccc(Nc2nc(N)c3ccccc3n2)c(OC)c1.Cl,-14.9%
4,CC(NC(=O)c1cnc2n(c1=O)CCS2)c1ccccc1 (centres unmarked),3.42%
5,Cc1cccc(NC(=O)c2cc([N+](=O)[O-])ccc2N2CCN(C)CC2)c1,-61.9%
6,CCOc1cccc2sc(N(CCCN(C)C)C(=O)c3ccc(S(=O)(=O)N(C)CC4CCCO4)cc3)nc12.Cl (centres unmarked),-77.4%
7,CC1CCN(c2c(NCc3ccc(C(=O)N4c5ccccc5CC4C)cc3)c(=O)c2=O)CC1 (centres unmarked),-13%
8,O=C(c1cccs1)[C@@H]1[C@@H]2C(=O)N(Cc3ccc4c(c3)OCO4)C(=O)[C@@H]2C2c3ccccc3C=CN21 (some centres unmarked),-26.7%
9,CC(NS(=O)(=O)c1ccc(CCC(=O)NCc2cccnc2)cc1)c1ccccc1 (centres unmarked),-1.35%
10,Cc1ccc(C)c(S(=O)(=O)N2CCN(CC(=O)Nc3ccc4c(c3)OCCO4)CC2)c1,-13.9%
11,Cc1cc(-c2csc(N)n2)c(C)n1CCc1ccccc1.Cl,-12.4%
12,Cc1sc2nc3ccc(NCc4ccco4)nn3c(=O)c2c1C,-21.7%
13,Cn1c(CC(=O)Nc2ccccc2F)nnc1SCC(=O)NC1CCCC1,11%
14,N#Cc1ccc(-c2ccc(F)cc2)nc1SCC(=O)Nc1sc2c(c1C#N)CCC2,4.57%
15,CCC(=O)N1CCCc2cc(S(=O)(=O)N3CCN(c4ccccc4F)CC3)ccc21,-23.7%
16,Cc1cc(Nc2ccc(Br)cc2F)n2nc(C)nc2n1,-21.5%
17,Cc1ccc2nc(N3CCC(C(=O)N4CCC5(CC4)OCCO5)CC3)sc2c1,-19.8%
18,Cl.O=C1c2cccc3cccc(c23)C(=O)N1CCN1CCN(CC(O)COCc2ccc(Cl)cc2)CC1 (centres unmarked),-72.5%
19,Cl.Clc1ccc(CN2C3=NCCCN3c3ccccc32)c(Cl)c1,-66%
20,O=C(Nc1ccccc1)C1CCN(C(=O)c2ccccc2)CC1,4.62%
21,C[C@]12CC[C@H](O)C[C@H]1CC[C@@H]1C2CC[C@]2(C)[C@@H](C3=CC(=O)OC3)[C@@H](O)C[C@]12O (some centres unmarked),21.1%
22,OC(CNCCc1ccccc1)c1ccccc1 (centres unmarked),-0.0558%
23,Cc1ccc(C(=O)N/C(=C\c2cccc([N+](=O)[O-])c2)C(=O)NCc2ccncc2)cc1,-73.3%

row,SMILES,"hERG current change (%, negative = inhibition) at 10uM"
1,COc1ccc(C)cc1S(=O)(=O)N(CC(=O)N1CCCC1)c1ccc(C)cc1,-53%
2,CC(C(=O)Nc1cccc(S(=O)(=O)N2CCOCC2)c1)N1CCN(c2ccc(F)cc2)CC1 (centres unmarked),-40.3%
3,c1cc2c(cc1Oc1nc(N3CCOCC3)nc(N3CCOCC3)n1)OCO2,3.77%
4,COc1ccc(CCNC(=O)C2CCN(S(=O)(=O)c3cccc4cccnc34)CC2)cc1OC,12.1%
5,CCOC(=O)c1ccc(NC(=O)c2nc[nH]c2C(=O)N2CCN(c3ccccc3)CC2)cc1,3.29%
6,CS(=O)(=O)Nc1cccc(C2=NN(S(=O)(=O)c3ccccc3)C(c3cccs3)C2)c1 (centres unmarked),-1.94%
7,CCN1CSC(=S)N(Cc2ccccc2)C1,12.2%
8,CCOCCCNC(=O)c1ccc(CS(=O)(=O)c2cccc(C(F)(F)F)c2)o1,6.78%
9,CC(C)N(C(=O)/C=C/c1cccc([N+](=O)[O-])c1)C(C)C,-13.8%
10,CCN1/C(=C/C(=O)c2ccco2)Sc2ccccc21,8.09%
11,CCN(CC)c1nc2c(c(=O)[nH]c(=O)n2C)n1CCCc1ccccc1,-45.3%
12,NNC(=O)c1csc(-c2cccc(C(F)(F)F)c2)n1,-30%
13,COCCn1c(-c2ccc(OC)cc2)cnc1SCC(=O)Nc1cccc2ccccc12,-21.8%
14,CCc1ccc(N(C(=O)c2csnn2)C(C(=O)NC(C)(C)CC)c2ccccn2)cc1 (centres unmarked),-54.3%
15,CCCCn1c(-c2cccnc2)nc2cc3[nH]c(=O)c(C(C)C)nc3cc21,-50.4%
16,COC(=O)c1ccc(C2c3c(oc4ccc(Cl)cc4c3=O)C(=O)N2CCN2CCOCC2)cc1 (centres unmarked),-35.2%
17,CCCCCCn1c(CN2CCN(C)CC2)nc2c1c(=O)n(C)c(=O)n2C,-80.9%
18,O=C(Cn1c(N2CCN(c3ccccc3)CC2)nc2ccccc21)c1ccccc1,-16.1%
19,O=C(c1sc2cc(Cl)ccc2c1Cl)N1CCN(CCc2ccccn2)CC1,-69.6%
20,CN(C)CCN(Cc1cc2cc3c(cc2[nH]c1=O)OCO3)C(=S)NCc1ccco1,-11.4%
21,Cc1ccc2c(C(=O)CN3CCC(C(N)=O)CC3)c(C)[nH]c2c1,5.21%
22,O=C(NNC(=S)Nc1ccccc1)c1cccc(S(=O)(=O)N2CCOCC2)c1,15.3%
23,COc1ccccc1NC(=O)CN(Cc1ccco1)C(=O)c1ccc(-n2nc(C)cc2C)cc1,-51.2%

row,SMILES,"hERG current change (%, negative = inhibition) at 10uM"
1,COc1ccc(OC)c(C(C(=O)NC2CCCCC2)N(C(=O)c2snc(C(N)=O)c2N)c2ccccc2OC)c1 (centres unmarked),14.8%
2,Brc1cccc(CNc2nc3ccccc3n2CCN2CCCCC2)c1,-67.8%
3,CC(=O)c1c(C)nc(-c2ccc(Cl)cc2)nc1NC(=O)C(C)C,-9.25%
4,Cc1cc(N2CCN(S(=O)(=O)c3ccccc3)CC2)nc2c(C)cccc12,23.1%
5,COc1cccc(Nc2ncnc3onc(-c4ccccc4OC)c23)c1,-4.9%
6,Cc1ccc(-n2c3c(cc(C(=O)NCc4ccco4)c2=O)C(=O)CC(C)(C)C3)cc1,-6.38%
7,COc1ccc(N2CCN(C(=O)CCc3nc(-c4ccc(C)cc4)no3)CC2)cc1,-14.1%
8,CCCNC(=O)NCCc1ccncc1,7.09%
9,Cc1ccc(OCc2nc(C#N)c(N3CCCC3)o2)cc1,-62.8%
10,O=C(CN1CCOc2ccccc21)N1CCC(Cc2ccccc2)CC1,-26.3%
11,O=C(CCc1nc(-c2ccccc2F)no1)NCCN1CCN(Cc2ccccc2)CC1,-43.2%
12,Cn1c(=O)c2c(nc(N3CCCC3)n2C)n(C)c1=O,10%
13,O=C(Nc1cccc(Cl)c1)N(CCN1CCOCC1)Cc1cccc(Cl)c1,-22.1%
14,COC(=O)C1=C(C)N(Cc2ccccc2)C(=O)N[C@H]1c1ccccc1,-13.5%
15,Cc1cc(C)nc(SCCCNCc2ccc(Br)cc2)n1.Cl,-36.1%
16,NCCNc1ccc([N+](=O)[O-])c2cccnc12,1.29%
17,COc1ccc(C)cc1Nc1n[n+](-c2ccccc2)c(-c2ccc(SC)cc2)s1.[Cl-],-1.4%
18,CCOc1ccc(C(=O)Nc2ccc(N3CCCC3)cc2)cc1,3.89%
19,O=c1c(-c2ccc(O)cc2O)coc2cc(O)cc(O)c12,-4.59%
20,CCn1cc(C(=O)O)c(=O)c2cc3c(cc21)OCO3,20.5%
21,Cn1c(=O)[nH]c(=O)c2c1[nH]c(=S)n2Cc1ccccc1,17.5%
22,O=C(NCc1cccnc1)c1cccc2c1C(=O)N(Cc1cccnc1)C2,-11%
23,COCCN(CC1CCCN(C2Cc3ccccc3C2)C1)C(=O)c1ccc(C(C)=O)cc1 (centres unmarked),-78.6%

row,SMILES,"hERG current change (%, negative = inhibition) at 10uM"
1,CC(C)=CCCC(C)CN1CCC(n2nccc2NC(=O)C2CCCC2)CC1 (centres unmarked),-70.8%
2,COCc1ccc(C(=O)N2CCCC(C(=O)c3ccc(SC)cc3)C2)o1 (centres unmarked),-41.6%
3,Br.CCN(CC)CCn1c(=N)n(CC(=O)c2ccc(Br)s2)c2ccccc21,-76.9%
4,Cc1cccc(CN2CCc3c(OCC(=O)NCc4ccco4)cccc3C2=O)c1,-51.2%
5,CC(C)[C@@H](C(=O)NCc1ccco1)N1C(=O)N2CCc3c([nH]c4ccccc34)[C@@]2(C)C1=O,-15.6%
6,CC(=O)Nc1ccc(S(=O)(=O)NCC2CCC(C(=O)NCCCN(C)Cc3ccccc3)CC2)cc1 (centres unmarked),6.98%
7,COc1cc2cc(CN(C(=O)Nc3ccccc3)C3CCCC3)c(=O)[nH]c2cc1OC,-44.2%
8,Cc1cc(C)n(CCN(C)C(=O)CCc2nnc(CCC3CCCCC3)o2)n1,-4.29%
9,COc1ccc([N+](=O)[O-])cc1N(CC(=O)N1CCN(Cc2ccccc2)CC1)S(C)(=O)=O,5.94%
10,Cc1ccc(S(=O)(=O)N(CC(=O)N2CCC(C)CC2)c2ccccc2)cc1,-26.4%
11,O=S(=O)(NCC1CCN(S(=O)(=O)c2ccccc2)CC1)c1ccccc1,-9.78%
12,CC(C)CN(C(=O)CSc1nnnn1C)C1CCS(=O)(=O)C1 (centres unmarked),26%
13,Oc1ccc(-c2ccccc2)cc1CN1CCCCCC1,-52.1%
14,Oc1ccc(Cc2ncc(C(F)(F)F)cc2Cl)cc1,-15.4%
15,COc1cccc(-c2nc(NCC3CCCO3)c3ccccc3n2)c1O (centres unmarked),-21.2%
16,COc1ccc(-n2cc(-c3ccccc3)c3c(NCCOCCO)ncnc32)cc1,-42.9%
17,CCCc1c2c(cc3c(=O)cc(C(=O)OCC)oc13)CCCC2,-0.971%
18,CCC(C)NCCOCCOc1ccc(Cl)c(C)c1C.O=C(O)C(=O)O (centres unmarked),-31.7%
19,COc1ccc(/C=N\NC(=O)c2ccccc2[N+](=O)[O-])cc1COc1c(F)c(F)c(F)c(F)c1F,8.06%
20,CN1CCN(c2ccc([N+](=O)[O-])cc2C(=O)Nc2ccccc2)CC1,-71.1%
